An excerpt weighted towards active compounds, which were near 21% of everything screened.
RORg inh: ROR gamma (mouse) transcription inhibition | P51450 | Drosophila S2 Gal4-RORgamma UAS-luciferase reporter, 20 h | Potency, µM (highest dose often 53.6 µM), for the others: top-dose activity change, negative = inhibition, actives largely listed as inhibitors | hit rate 5.4% among 310,000 | AID 2551; also: potency is read from the fitted curve at half-maximal effect; nearly all actives have a fitted effect of over 60% in size
Target sequence (P51450 whole entry, looked up, the tested form may be a part): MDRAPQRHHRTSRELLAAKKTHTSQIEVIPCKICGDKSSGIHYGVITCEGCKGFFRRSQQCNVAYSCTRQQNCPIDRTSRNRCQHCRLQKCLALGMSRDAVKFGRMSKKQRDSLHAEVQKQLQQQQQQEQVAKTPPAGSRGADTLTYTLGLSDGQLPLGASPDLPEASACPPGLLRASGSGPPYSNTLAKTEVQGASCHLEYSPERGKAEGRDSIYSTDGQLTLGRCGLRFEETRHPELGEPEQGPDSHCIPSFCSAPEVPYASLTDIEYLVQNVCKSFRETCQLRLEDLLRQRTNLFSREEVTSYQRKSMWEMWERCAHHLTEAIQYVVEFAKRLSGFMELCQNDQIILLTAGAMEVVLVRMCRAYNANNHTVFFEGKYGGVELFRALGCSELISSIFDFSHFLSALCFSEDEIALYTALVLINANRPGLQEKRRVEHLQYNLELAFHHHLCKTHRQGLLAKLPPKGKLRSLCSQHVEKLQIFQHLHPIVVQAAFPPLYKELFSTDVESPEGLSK
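Luciferase reporter read in Schneider cells carrying Gal4-RORγ (mouse) and UAS-Photinus luciferase; cells given compound 1 h before 700 uM copper sulfate induction, then incubated 20 h at ambient temperature.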
TDP1 cell noCPT: qHTS for Inhibitors of human tyrosyl-DNA phosphodiesterase 1 (TDP1): qHTS in cells in absence of CPT; DT40 Tdp1-/- hTDP1 cells, no CPT, ATP luminescence, 48 h; Potency, µM (highest dose often 46.2 µM), for the others: at the highest dose activity change, negative = growth inhibition, usual class: inhibitors; hit rate 15% among 420,000; also: potency is read from the fitted curve at half-maximal effect; nearly all actives have a fitted effect of over 55% in size
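Chicken DT40 Tdp1-/- cells complemented with human TDP1, screened without camptothecin (DMSO vehicle only), 400 cells/well. Compounds pin-transferred, cells incubated at 37 °C for at least 48 hr. Growth read as ATP-dependent luminescence (CellTiter-Glo, 30 min at RT).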
TDP1 cell CPT: DT40-hTDP1 cell growth loss with CPT; Potency, µM (titrated, usually from 46.2 µM), for inactives: at the top dose activity change, negative = growth inhibition, most hits filed as inhibitors; chicken DT40 Tdp1-/-;hTDP1 cells + 20 nM CPT, ATP luminescence, 48 h; hit rate 12% among 420,000; also: potency is read from the fitted curve at half-maximal effect; nearly all actives have a fitted effect of over 55% in size
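Chicken DT40 Tdp1-/- cells stably complemented with human TDP1 were seeded at 400 cells/well in medium containing 20 nM camptothecin, exposed to pin-transferred compounds, and grown at 37 °C for at least 48 hr. Viability was read as ATP luminescence.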
Gal4-VP16 FLuc: counter-screen for ROR gamma inhibitors: Gal4-VP16 reporter; Potency, µM (titrated, usually from 53.6 µM), without a hit: at the highest dose activity, negative = inhibition, hits mostly inhibitors; hit rate 3.5% among 310,000; Drosophila S2 Gal4-VP16 UAS-luciferase, luminescence, 20 h;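 also: Gal4-VP16 expression switched on by copper sulfate through the metallothionein promoter; potency is read from the fitted curve at half-maximal effect; nearly all actives have a fitted effect of over 50% in size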
ELG1 repair inh: ELG1-dependent DNA repair inhibition | HEK293T ELG1-luciferase reporter, luminescence, 16 h; DNA damage induced by 5-fluorouridine | Potency, µM (top dose mostly 46.1 µM), for inactives: top-dose activity change, negative = inhibition, usual class: inhibitors | hit rate 2.3% among 330,000; also: potency is read from the fitted curve at half-maximal effect; nearly all actives have a fitted effect of over 55% in size
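Step one: seed 2,000 cells per well. Step two: pin-transfer compound or DMSO alongside 5-fluorouridine. Step three: incubate 16 hr, 37 °C, 5% CO2. Step four: add ONE-Glo, wait 30 min, read luminescence.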
IL-1B inflam inh: blocks inflammasome-driven IL-1 beta release; hit rate 4.7% among 360,000; activity change, % at 57.5 µM; THP-1 LPS/ATP IL-1B secretion, AlphaLISA, 16 h; active compounds read low; AID 743279; in the data active = activity change below about -50%; inconclusive = mostly about -30% to -49%
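Secreted IL-1B measured by AlphaLISA bead assay after 16 h compound exposure of THP-1 cells; compounds (final up to 57.5 uM) added 1 h before LPS (250 ng/mL) and ATP (1.25 mM) stimulation; lower signal means less secretion.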
An asterisk follows results filed as active; ? = inconclusive; / = not tested or not shown; [ ] = another dose, or the depositor's remark. Unless noted, calls follow the shape of the dose curve; as a rule, active = well fitted curve in the direction sought with a large enough effect; inconclusive = small, poorly fitted or top-dose-only effect, or another doubt; inactive = no such curve, though single readings can be large; an effect the other way counts as inactive or inconclusive. % is scaled to controls: 0 for no effect and ±100 for the full control effect.

SMILES	RORg inh	TDP1 cell noCPT	TDP1 cell CPT	Gal4-VP16 FLuc	ELG1 repair inh	IL-1B inflam inh
CC[C@H]1NC(=O)c2cc(S(N)(=O)=O)c(Cl)cc2N1	10%[2.98 µM]	/	/	-29%[17 µM]	/	/
O=S1(=O)CC(N2CCSCC2)CN1Cc1cn(Cc2ccc(F)cc2)nn1 (centres undefined)	/	-11%	4%	/	/	0
O=C(NC1CCCC1)C(c1ccco1)N1CCC(O)(c2ccc(Cl)cc2)CC1 (centres undefined)	/	18µM*	23µM*	/	/	-6
Cc1ccc(C(=O)OCC(=O)NCc2ccccc2)cc1S(=O)(=O)N1CCCCC1	/	?	15µM*	/	-22%	-17
Cc1ccc(S(=O)(=O)NCCC(=O)Nc2ccc(C)cc2C(=O)c2ccccc2)cc1	32%	21µM*	?	-8%	?	-9
O=C(N/N=C/c1cn(-c2ccccc2)nc1-c1cc2ccccc2o1)c1ccccc1Br	?	15µM*	4.6µM*	5µM*	?	1
COCCC(C(=O)Oc1c(C(C)(C)C)cc(C)cc1C(C)(C)C)c1ccccc1 (centres undefined)	/	?	?	/	?	18
O=S(=O)(Nc1cccnc1)c1ccc(Br)c2ccccc12	?	-24%	-14%	-22%	2%	15
COc1ccc(-c2cc(C)no2)cc1S(=O)(=O)NC(C)C	/	-4%	-6%	/	/	/
O=C(C[n+]1cccc2ccccc21)c1ccc(F)cc1	/	-24%	-9%	/	/	/
O=C(Nc1ccc(-c2cn3cccnc3n2)cc1)c1ccccc1F	/	16µM*	?	/	/	/
CCc1cccc(NC(=O)CSc2nc3ccccc3nc2N2CCCCC2)c1	/	16µM*	12µM*	/	/	/
O=C(NCCCN1CCCC1=O)C(=O)NCC1OCCN1S(=O)(=O)c1cc(F)ccc1F (centres undefined)	/	1%	-1%	/	/	13
CC[C@H](C)N	18%	/	/	8%	/	/
O=C(CCC1N=C2c3ccccc3N=C(SCc3ccccc3Cl)N2C1=O)NCc1ccco1 (centres undefined)	?	18µM*	?	-4%	0%	?
CCc1ccccc1Nc1nc(N)nc(CSCC(=O)Nc2ccc(C)c(C)c2)n1	29%	?	0%	1%	-17%	-9
CCC(=O)Nc1cccc(C(=O)/C=C/c2ccc(F)cc2)c1	?	2.6µM*	4.6µM*	?	-3%	-80*
N#CC(CCc1ccc([N+](=O)[O-])cc1)(CCc1ccc([N+](=O)[O-])cc1)C(N)=O	/	13µM*	23µM*	/	/	0
CC(C)C[C@H]1CN(CCCC[C@@H]2CNC(=O)C(=O)N2Cc2ccccc2)C(=O)C(=O)N1Cc1ccccc1	/	-8%	2%	/	/	21
Cc1ccccc1Cn1c(=O)n(Cc2ccco2)c(=O)c2oc3ccccc3c21	/	-2%	2%	/	/	/
Cc1cccc(-n2ccnc2SCC(=O)Nc2nc3ccccc3s2)c1	/	23µM*	?	/	/	/
C=CCc1c(C)nc2cc(-c3ccc(C)cc3)[nH]n2c1=O	?	?	?	?	?	10
Cc1ccc(N=C2NC(=O)/C(=C/c3cccn3C)S2)c(C)c1	10µM*	6.5µM*	?	-19%	?	-21
Cc1ccc(NC(=O)CN2CCc3cc4c(cc3C2C)OCCCO4)cc1 (centres undefined)	29%	?	?	0%	18µM*	?
O=[N+]([O-])c1ccc(-c2ccc(/C=N/O)o2)cc1	3%	?	-22%	22%	?	9
SMILES	RORg inh	TDP1 cell noCPT	TDP1 cell CPT	Gal4-VP16 FLuc	ELG1 repair inh	IL-1B inflam inh
CCc1ccc(NC(=O)c2cnn(-c3c(C)cccc3C)c2C2CCNCC2)cc1	/	23µM*	?	/	/	/
CC(C)c1cccc(C(C)C)c1NC(=O)CN1CCCC1	-39%	1%	6%	-11%	?	15
Cc1ccc(C)c(N2CCN(C(=O)c3ccc4c(=O)n5c(nc4c3)CCCCC5)CC2)c1	?	16µM*	16µM*	-2%	?	?
COCc1c(C(=O)N2CCN(Cc3ccc(C#N)cc3)CC2)oc2ccccc12	7%	21µM*	-30%	2%	-18%	-11
Cc1ccc(-c2nnc(SCC(=O)Nc3ccc4c(c3)oc3ccccc34)n2C)c(Cl)c1	-15%	-26%	?	10%	18µM*	-6
NC(=O)CC(NC(=O)Cc1cccc2ccccc12)c1ccc(N2CCC(N3CCCC3)CC2)c([N+](=O)[O-])c1 (centres undefined)	-35%	19%	8%	-5%	2%	11
N=C1C(c2nc3ccccc3[nH]2)=C(O)CN1C1CCCCC1	-42%	?	-10%	20%	?	-17
Cc1ccc(S(=O)(=O)NC(=O)O[C@@H]2C(=O)c3cc(Br)ccc3O[C@H]2c2ccc3c(c2)OCO3)cc1	-7%	/	/	4%	/	/
COc1ccc(C(=O)N2CCC(C(=O)Nc3ccccc3C)CC2)cc1OC	-19%	2%	-13%	5%	9%	28
CC(=O)O[C@H]1C[C@H]2CC[C@@H]3[C@H]4C[C@@H]([N+]5(C)CCCCC5)[C@@H](OC(C)=O)[C@]4(C)CC[C@@H]3[C@@]2(C)C[C@@H]1[N+]1(C)CCCCC1	11%	-4%	2%	0%	/	/
Cc1ccc(OCC(=O)Nc2ccccc2-c2ccccc2NC(=O)COc2ccc(C)cc2)cc1	?	21µM*	?	-27%	0%	9
CC12CCC(C(=O)N/N=C/c3ccc(O)cc3O)(OC1=O)C2(C)C (centres undefined)	?	10µM*	10µM*	-5%	13µM*	161
